Results published in PubChem BioAssay (NCATS).
Results filed as inconclusive are left out. Activity calls are given as the source filed them. Unless noted, calls follow the shape of the dose curve; as a rule, active = well fitted cell-killing curve with a large enough effect; inconclusive = small, poorly fitted or top-dose-only effect, or effect the other way; inactive = no such curve, though single readings can be large or run the other way.

Experiments:
[1] = Quantitative High-Throughput drug screen in 47 multiple myeloma cell lines against the NCATS MIPE library collection: L363_DSMZ cell viability assay (AID 1918984); settings: L363 myeloma viability, CellTiter-Glo ATP luminescence, 48 h; series mostly up to 45.8 µM; also: nearly all actives have a fitted effect of over 40% in size; also: potency is read from the fitted curve at half-maximal effect
How it was run: (§1)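 qHTS format: cells plated (500/well), pin-dosed with MIPE 4.0 compounds, kept 48 h at 37 °C. Readout was CellTiter-Glo luminescence, median RLU.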

[2] = Quantitative High-Throughput drug screen in 47 multiple myeloma cell lines against the NCATS MIPE library collection: SKMM1_PLB cell viability assay (AID 1919863); settings: SKMM1 myeloma viability, CellTiter-Glo ATP, 48 h; viability: stronger effect = lower value; also: nearly all actives have a fitted effect of over 35% in size; also: potency is read from the fitted curve at half-maximal effect
How it was run: as §1

[3] = Quantitative High-Throughput drug screen in 47 multiple myeloma cell lines against the NCATS MIPE library collection: XG6_PLB cell viability assay (AID 1919865); settings: XG6 myeloma viability, CellTiter-Glo ATP luminescence, 48 h; series mostly up to 45.8 µM; also: nearly all actives have a fitted effect of over 40% in size; also: potency is read from the fitted curve at half-maximal effect
How it was run: as §1

[4] = Quantitative High-Throughput drug screen in 47 multiple myeloma cell lines against the NCATS MIPE library collection: XG1_PLB cell viability assay (AID 1919866); settings: CellTiter-Glo ATP, 48 h; series mostly up to 45.8 µM; also: nearly all actives have a fitted effect of over 35% in size; also: potency is read from the fitted curve at half-maximal effect
How it was run: as §1

[5] = Quantitative High-Throughput drug screen in 47 multiple myeloma cell lines against the NCATS MIPE library collection: PE2_PLB cell viability assay (AID 1919869); settings: PE2_PLB myeloma cells viability, ATP luminescence, 48 h; series mostly up to 45.8 µM; also: nearly all actives have a fitted effect of over 35% in size; also: potency is read from the fitted curve at half-maximal effect
How it was run: as §1

[6] = Quantitative High-Throughput drug screen in 47 multiple myeloma cell lines against the NCATS MIPE library collection: PCM6_Riken cell viability assay (AID 1919870); settings: CellTiter-Glo ATP, 48 h; series mostly up to 45.8 µM; also: nearly all actives have a fitted effect of over 30% in size; also: potency is read from the fitted curve at half-maximal effect
How it was run: as §1

[7] = Quantitative High-Throughput drug screen in 47 multiple myeloma cell lines against the NCATS MIPE library collection: RPMI8226_ATCC cell viability assay (AID 1919871); settings: RPMI8226 myeloma viability, CellTiter-Glo ATP luminescence, 48 h; series mostly up to 45.8 µM; also: nearly all actives have a fitted effect of over 30% in size; also: potency is read from the fitted curve at half-maximal effect
How it was run: as §1

[8] = Quantitative High-Throughput drug screen in 47 multiple myeloma cell lines against the NCATS MIPE library collection: OPM2_DSMZ cell viability assay (AID 1919872); settings: OPM2 myeloma viability, CellTiter-Glo ATP luminescence, 48 h; series mostly up to 45.8 µM; also: nearly all actives have a fitted effect of over 30% in size; also: potency is read from the fitted curve at half-maximal effect
How it was run: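 Approved and investigational drugs from MIPE 4.0 were added by pin tool to 500 cells per well. After 48 hours at 37C, ATP-based CellTiter-Glo luminescence indicated remaining viability.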

[9] = Quantitative High-Throughput drug screen in 47 multiple myeloma cell lines against the NCATS MIPE library collection: KMS28BM_JCRB cell viability assay (AID 1919874); settings: CellTiter-Glo ATP, 48 h; series mostly up to 45.8 µM; also: nearly all actives have a fitted effect of over 35% in size; also: potency is read from the fitted curve at half-maximal effect
How it was run: as §1

[10] = qHTS drug screen for cell cycle checkpoint inhibitors in PARPi-resistant BRCA-mutant ovarian cancer cell lines. (AID 1963452; calls by dose curve); settings: PEO1/OlaR viability, CellTiter-Glo luminescence, 96 h, stronger effect = lower value
How it was run: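 PEO1, PEO4 and PEO1/OlaR ovarian cancer cells, 600 per well, exposed 96 h at 37C to a dilution series. Viability read by CellTiter-Glo luminescence, normalized to DMSO and empty wells; activity summarized as Z-AUC.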

[11] = qHTS for identification of novel therapeutic agents for treatment of microphthalmiaassociated transcription factor (MiT) renal cell carcinoma (RCC) (AID 1963991); settings: CellTiter-Glo, 48 h, stronger effect = lower value
How it was run: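 Viability of three TFE3-fusion renal carcinoma lines measured by CellTiter-Glo after 48 h treatment with each of 1912 compounds at 11 concentrations. Responses scaled between DMSO (100%) and empty wells (0%) before curve fitting.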

[12] = Quantitative High-Throughput drug screen in 47 multiple myeloma cell lines against the NCATS MIPE library collection: KMS34_JCRB cell viability assay (AID 1918985); settings: KMS34 myeloma viability, CellTiter-Glo ATP luminescence, 48 h; series mostly up to 45.8 µM; also: potency is read from the fitted curve at half-maximal effect; nearly all actives have a fitted effect of over 40% in size
How it was run: as §1

[13] = Quantitative High-Throughput drug screen in 47 multiple myeloma cell lines against the NCATS MIPE library collection: OCIMY7_PLB cell viability assay (AID 1918987); settings: OCI-MY7 myeloma viability, CellTiter-Glo ATP, 48 h; series mostly up to 45.8 µM; also: potency is read from the fitted curve at half-maximal effect; nearly all actives have a fitted effect of over 65% in size
How it was run: as §1

[14] = Quantitative High-Throughput drug screen in 47 multiple myeloma cell lines against the NCATS MIPE library collection: OCIMY5_PLB cell viability assay (AID 1918988); settings: OCI-MY5 myeloma viability, ATP luminescence, 48 h; series mostly up to 45.8 µM; also: potency is read from the fitted curve at half-maximal effect; nearly all actives have a fitted effect of over 65% in size
How it was run: as §1

[15] = Quantitative High-Throughput drug screen in 47 multiple myeloma cell lines against the NCATS MIPE library collection: OPM1_PLB cell viability assay (AID 1918989); settings: CellTiter-Glo, 48 h; series mostly up to 45.8 µM; also: potency is read from the fitted curve at half-maximal effect; nearly all actives have a fitted effect of over 40% in size
How it was run: as §1

[16] = Quantitative High-Throughput drug screen in 47 multiple myeloma cell lines against the NCATS MIPE library collection: U266_ATCC cell viability assay (AID 1919864); settings: U266 myeloma viability, CellTiter-Glo ATP luminescence, 48 h; series mostly up to 45.8 µM
How it was run: as §1

[17] = Quantitative High-Throughput drug screen in 47 multiple myeloma cell lines against the NCATS MIPE library collection: VP6_DJ cell viability assay (AID 1919867); settings: ATP luminescence, 48 h; series mostly up to 45.8 µM
How it was run: as §1

[18] = Quantitative High-Throughput drug screen in 47 multiple myeloma cell lines against the NCATS MIPE library collection: KMS11_JCRBsus cell viability assay (AID 1919873); settings: KMS11 myeloma viability, CellTiter-Glo ATP luminescence, 48 h; series mostly up to 45.8 µM; also: potency is read from the fitted curve at half-maximal effect; nearly all actives have a fitted effect of over 50% in size
How it was run: as §1

[19] = Quantitative High-Throughput drug screen in 47 multiple myeloma cell lines against the NCATS MIPE library collection: UTMC2_PLB cell viability assay (AID 1919868); settings: CellTiter-Glo ATP luminescence, 48 h; viability (% of DMSO control): at 45.8 µM (top of the series) unless noted; also: potency is read from the fitted curve at half-maximal effect; nearly all actives have a fitted effect of over 55% in size
How it was run: as §1

[20] = measured here: PEO1 parental Z-AUC

C1Cc2[nH]nc(-c3nn[nH]n3)c2C1
-0.47: Z-AUC [10, 20]
-0.0239: z-score ([11]; TFE3-RCC UOK109 viability, measured here: UOK109 Z-AUC)
inactive: Potency [1] | viability [2] 115% | Potency [3] | Potency [4] | Potency [5] | Potency [6] | Potency [7] | Potency [8] | Potency [9] | Z-AUC [10] -0.759
0.169: z-score ([11]; TFE3-RCC viability, measured here: UOK145 Z-AUC)
-0.646: Z-AUC ([10]; measured here: PEO4 Z-AUC)
0.708: z-score ([11]; TFE3-RCC viability, measured here: UOK124 Z-AUC)

COc1cccc2c(NCc3ccccc3)nc(-n3c(N)nc4ccccc43)nc12
inactive: Z-AUC [10] -0.255
-0.014: Z-AUC ([10]; measured here: PEO4 Z-AUC)
active: Potency [12] 6620 nM | Potency [13] 2960 nM | Potency [14] 7430 nM | Potency [15] 5260 nM | Potency [2] 7430 nM | Potency [16] 5900 nM | Potency [3] 2090 nM | Potency [4] 2350 nM | Potency [17] 4180 nM | Potency [5] 5260 nM | Potency [6] 2350 nM | Potency [7] 8330 nM | Potency [8] 8330 nM | Potency [18] 2640 nM | Potency [9] 2960 nM
0.136: Z-AUC [10, 20]

C[C@@H]1COC(Nc2ccc3ncnc(Nc4ccc(OCc5nccs5)c(Cl)c4)c3c2)=N1
active: Potency [1] 9350 nM | Potency [14] 2960 nM | Potency [16] 18700 nM | Potency [3] 37.2 nM | Potency [4] 105 nM | Potency [17] 3720 nM | Potency [19] 2960 nM | Potency [5] 4180 nM | Potency [6] 2960 nM | Potency [7] 33200 nM | Potency [8] 26400 nM | Potency [18] 18700 nM

COc1cccc(-c2ccc(NC(=O)C3=C(C(=O)O)CCC3)c(F)c2)c1
0.433: Z-AUC [10, 20]
0.985: Z-AUC ([10]; measured here: PEO4 Z-AUC)
active: Potency [15] 6620 nM | Potency [2] 5900 nM | Potency [16] 13200 nM | Potency [4] 4180 nM | Potency [6] 3320 nM | Potency [7] 13200 nM | Potency [18] 14800 nM | Potency [9] 18700 nM
inactive: Potency [1] | Z-AUC [10] 0.233

O=C(NCCCNc1nc(Nc2cccc(NC(=O)N3CCCC3)c2)ncc1I)c1cccs1
active: Potency [12] 1050 nM | Potency [13] 1870 nM | Potency [14] 13200 nM | Potency [15] 3720 nM | Potency [2] 20900 nM | Potency [16] 18700 nM | Potency [3] 1320 nM | Potency [4] 1050 nM | Potency [17] 2090 nM | Potency [5] 1180 nM | Potency [6] 5260 nM | Potency [8] 16600 nM
1.02: Z-AUC [10, 20]
0.426: Z-AUC ([10]; measured here: PEO4 Z-AUC)
inactive: Z-AUC [10] 1.15

CC1=C(CO)C(=O)O[C@@H]([C@@H](C)[C@H]2CC[C@H]3[C@@H]4C[C@H]5O[C@]56[C@@H](O)C=CC(=O)[C@]6(C)[C@@H]4CC[C@]23C)C1
active: Potency [12] 118 nM | Potency [13] 105 nM | Potency [14] 132 nM | Potency [15] 132 nM | Potency [2] 296 nM | Potency [16] 264 nM | Potency [3] 469 nM | Potency [4] 209 nM | Potency [19] 296 nM | Potency [5] 166 nM | Potency [6] 166 nM | Potency [7] 187 nM | Potency [8] 296 nM | Potency [18] 93.5 nM | Potency [9] 132 nM
